Reference: PubChem BioAssay AID1159580 (chemical genetic matrix, 2015)
Several values for one entry are separate records, joined by “and”; a condition that tells them apart may be missing. Equal values may be shown once. In all, about 5,500 compounds went through this assay and about 2,000 (36%) were called active. About 18% were inconclusive and are not listed. Cut-off read from the data, not from the text of the source: active = normalized growth mostly below about 0.91 (no sharp cut-off); inconclusive = no clear call, values can overlap the other calls; inactive = mostly above about 0.92. Some of the results follow.

Experiment: chemical genetic growth profiling, strain panel (AID 1159580);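 note: tested at 20 µM; growth read once vehicle control cultures reached saturation at 30 °C; 1 = growth at the plate median or of vehicle wells; lower values mean less growth of the strain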
Settings: growth OD

Measured: normalized growth

CCC1C(=O)OCC1Cc1cncn1C (stereo unspecified)
inactive: S. cerevisiae deletion strains, locus YJR075W, strain HOC1, active compounds read low 1.01 and 0.997 and 1.02 | S. cerevisiae deletion strains, locus YKL009W, strain mrt4, active compounds read low 0.99 and 0.991 | S. cerevisiae deletion strains, locus YKL068W, active compounds read low 1 and 0.995 | S. cerevisiae deletion strains, locus YKL085W, strain MDH1 (second series), active compounds read low 1.01 and 1.04 | S. cerevisiae deletion strains, locus YKL085W, strain MDH1, active compounds read low 1.01 and 1.04 | S. cerevisiae deletion strains, locus YKL160W, strain elf1, active compounds read low 1.03 and 1.01 | S. cerevisiae deletion strains, locus YKL190W, strain CNB1, active compounds read low 1.02 and 1.01 | S. cerevisiae deletion strains, locus YKR001C, strain vps1, active compounds read low 1.01 | S. cerevisiae deletion strains, locus YKR026C, strain gcn3, active compounds read low 1.02 and 0.993 | S. cerevisiae deletion strains, locus YKR091W, strain srl3, active compounds read low 1.02 | S. cerevisiae deletion strains, locus YLL001W, strain dnm1, active compounds read low 1.02 | S. cerevisiae deletion strains, locus YLL026W, active compounds read low 1.01 and 1.02 | S. cerevisiae deletion strains, locus YLL041C, strain sdh2, active compounds read low 1.01 and 1.02 | S. cerevisiae deletion strains, locus YLR027C, strain aat2, active compounds read low 1.02 and 1.01 | S. cerevisiae deletion strains, locus YLR039C, strain RIC1, active compounds read low 1.02 and 1.07 | S. cerevisiae deletion strains, locus YLR058C, strain SHM2, active compounds read low 1.01 | S. cerevisiae deletion strains, locus YLR102C, strain apc9, active compounds read low 1.01 and 0.998 | S. cerevisiae deletion strains, locus YLR113W, strain HOG1, active compounds read low 0.972 | S. cerevisiae deletion strains, locus YLR221C, strain rsa3, active compounds read low 1.02 and 1.01 | S. cerevisiae deletion strains, locus YLR258W, strain gsy2, active compounds read low 1.02 and 1.01 | S. cerevisiae deletion strains, locus YLR262C, strain YPT6 (second series), active compounds read low 1.04 and 1.05 | S. cerevisiae deletion strains, locus YLR262C, strain YPT6, active compounds read low 1.04 and 1.1 | S. cerevisiae deletion strains, locus YLR268W, strain sec22, active compounds read low 1.06 and 0.999 | S. cerevisiae deletion strains, locus YLR320W, strain mms22, active compounds read low 1.03 and 1.02 | S. cerevisiae deletion strains, locus YLR330W, strain CHS5, active compounds read low 1.01 | S. cerevisiae deletion strains, locus YLR342W, strain FKS1 (second series), active compounds read low 0.996 and 1 | S. cerevisiae deletion strains, locus YLR342W, strain FKS1, active compounds read low 1.02 | S. cerevisiae deletion strains, locus YLR357W, strain rsc2, active compounds read low 0.988 and 0.997 | S. cerevisiae deletion strains, locus YLR370C, strain arc18, active compounds read low 1.01 and 1.02 | S. cerevisiae deletion strains, locus YLR371W, strain rom2, active compounds read low 1.01 and 0.995 | S. cerevisiae deletion strains, locus YLR384C, strain iki3, active compounds read low 1.02 and 1.03 | S. cerevisiae deletion strains, locus YLR418C, strain cdc73, active compounds read low 1.02 | S. cerevisiae deletion strains, locus YML016C, strain PPZ1, active compounds read low 1.01 | S. cerevisiae deletion strains, locus YML032C, strain rad52, active compounds read low 1.03 and 0.985 | S. cerevisiae deletion strains, locus YML120C, strain ndi1, active compounds read low 1.02 and 1.03 | S. cerevisiae deletion strains, locus YML124C, strain tub3, active compounds read low 1.01 and 0.994 | S. cerevisiae deletion strains, locus YMR058W, strain fet3, active compounds read low 1.01 and 1.02 | S. cerevisiae deletion strains, locus YMR078C, strain ctf18, active compounds read low 1.02 and 0.99 | S. cerevisiae deletion strains, locus YMR125W, strain sto1, active compounds read low 1.02 | S. cerevisiae deletion strains, locus YMR129W, active compounds read low 1.01 and 1.02 | S. cerevisiae deletion strains, locus YMR205C, strain PFK2, active compounds read low 1.04 and 1.02 | S. cerevisiae deletion strains, locus YMR223W, strain ubp8, active compounds read low 0.991 and 1 | S. cerevisiae deletion strains, locus YMR231W, strain pep5, active compounds read low 1.02 and 1.01 | S. cerevisiae deletion strains, locus YMR263W, strain SAP30, active compounds read low 1.01 and 0.995 and 1.02 | S. cerevisiae deletion strains, locus YMR307W, strain GAS1, active compounds read low 0.989 and 1.01 and 0.99 | S. cerevisiae deletion strains, locus YNL067W, strain RPL9B, active compounds read low 1.01 | S. cerevisiae deletion strains, locus YNL071W, strain lat1, active compounds read low 1.01 and 1.02 | S. cerevisiae deletion strains, locus YNL128W, strain TEP1, active compounds read low 1.01 | S. cerevisiae deletion strains, locus YNL153C, strain GIM3, active compounds read low 1.02 and 0.971 | S. cerevisiae deletion strains, locus YNL175C, strain NOP13, active compounds read low 1.01 and 0.972 | S. cerevisiae deletion strains, locus YNL183C, strain NPR1, active compounds read low 0.95 | S. cerevisiae deletion strains, locus YNL197C, strain WHI3, active compounds read low 1.01 and 0.989 | S. cerevisiae deletion strains, locus YNL209W, strain ssb2, active compounds read low 1.02 | S. cerevisiae deletion strains, locus YNL224C, strain SQS1, active compounds read low 1 and 0.989 | S. cerevisiae deletion strains, locus YNL233W, strain BNI4, active compounds read low 1.01 and 1.02 | S. cerevisiae deletion strains, locus YNL248C, strain rpa49, active compounds read low 1 and 1.01 | S. cerevisiae deletion strains, locus YNL250W, strain rad50, active compounds read low 1.01 and 0.986 | S. cerevisiae deletion strains, locus YNL271C, strain bni1, active compounds read low 1.01 | S. cerevisiae deletion strains, locus YNL298W, strain CLA4, active compounds read low 1.01 and 0.999 | S. cerevisiae deletion strains, locus YNL307C, strain MCK1, active compounds read low 1.02 and 1.01 | S. cerevisiae deletion strains, locus YNL322C, strain KRE1 (second series), active compounds read low 1.02 | S. cerevisiae deletion strains, locus YNL322C, strain KRE1, active compounds read low 1.01 | S. cerevisiae deletion strains, locus YNR049C, strain mso1, active compounds read low 1.02 and 1.01 | S. cerevisiae deletion strains, locus YNR052C, strain pop2, active compounds read low 1.01 and 0.997 | S. cerevisiae deletion strains, locus YOL006C, strain TOP1, active compounds read low 1.1 and 1.08 | S. cerevisiae deletion strains, locus YOL012C, strain htz1 0.844 and 0.846 | S. cerevisiae deletion strains, locus YOL147C, strain pex11, active compounds read low 1.02 and 0.99 | S. cerevisiae deletion strains, locus YOR001W, strain rrp6, active compounds read low 0.998 and 1.02 | S. cerevisiae deletion strains, locus YOR061W, strain CKA2, active compounds read low 1.01 and 1.02 | S. cerevisiae deletion strains, locus YOR069W, strain VPS5, active compounds read low 1.01 | S. cerevisiae deletion strains, locus YOR070C, strain gyp1, active compounds read low 1.02 | S. cerevisiae deletion strains, locus YOR080W, strain dia2, active compounds read low 1.02 | S. cerevisiae deletion strains, locus YOR083W, strain WHI5 (second series), active compounds read low 0.992 and 1 | S. cerevisiae deletion strains, locus YOR083W, strain WHI5, active compounds read low 1.02 | S. cerevisiae deletion strains, locus YOR106W, strain vam3, active compounds read low 1.02 | S. cerevisiae deletion strains, locus YOR136W, strain idh2, active compounds read low 1.02 and 1 | S. cerevisiae deletion strains, locus YOR144C, strain elg1, active compounds read low 1.02 and 0.993 | S. cerevisiae deletion strains, locus YOR184W, strain ser1, active compounds read low 1.04 and 1.01 | S. cerevisiae deletion strains, locus YOR231W, strain MKK1, active compounds read low 0.976 | S. cerevisiae deletion strains, locus YOR265W, strain rbl2, active compounds read low 1.02 and 1.01 | S. cerevisiae deletion strains, locus YOR270C, strain vph1, active compounds read low 1.02 and 1.07 | S. cerevisiae deletion strains, locus YOR290C, strain snf2, active compounds read low 1.03 and 0.969 | S. cerevisiae deletion strains, locus YOR316C, strain cot1, active compounds read low 1.02 and 0.999 | S. cerevisiae deletion strains, locus YPL051W, strain arl3, active compounds read low 1.02 and 1.01 | S. cerevisiae deletion strains, locus YPL055C, strain LGE1, active compounds read low 1.06 and 1 | S. cerevisiae deletion strains, locus YPL078C, strain atp4, active compounds read low 1.02 and 1.01 | S. cerevisiae deletion strains, locus YPL106C, strain sse1, active compounds read low 1.02 | S. cerevisiae deletion strains, locus YPL240C, strain hsp82, active compounds read low 1.03 and 1.02 | S. cerevisiae deletion strains, locus YPL241C, strain CIN2, active compounds read low 1.01 | S. cerevisiae deletion strains, locus YPL256C, strain CLN2, active compounds read low 0.979 | S. cerevisiae deletion strains, locus YPR119W, strain clb2, active compounds read low 1.01 and 0.99 | S. cerevisiae deletion strains, locus YPR141C, strain kar3, active compounds read low 1.01 and 1 | S. cerevisiae deletion strains, locus YPR163C, strain tif3, active compounds read low 1.03 and 0.994 | S. cerevisiae deletion strains, locus YPR167C, strain met16, active compounds read low 1.02 and 0.995 | S. cerevisiae deletion strains, strain wtn01, active compounds read low 1.03 and 0.997 | S. cerevisiae strains, strain wild type, active compounds read low 1.01
